Screens as filed in PubChem BioAssay.
CSC inhib = blocks cancer stem cells. inhibition, % at 7.5 µM. AID 2717. hit rate 1.1% among 300,000. cancer stem cell-like cells viability, luminescence; in the data active = inhibition above about 75%; tested in HMLE shEcad cells
Bfl-1 A1 inh = inhibitors of the anti-apoptotic protein A1, read as caspase activation; hit rate 0.066% among 330,000; caspase activation, % (no concentration beside the values); MEF A1-2A-BIM cells, Caspase-Glo 3/7 luminescence, 3 h; percent of clofoctol response, vehicle zero; AID 2462;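 active = over half of replicate activation scores above 10%, or exactly half above 10 with the replicate mean above 10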
Mdm2 MdmX PPI = human Mdm2/MdmX binding inhibition | SaOS-2 split-luciferase Mdm2/MdmX complementation, luminescence | inhibition, % at 8 µM | hit rate 3% among 330,000 | AID 485346;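 active = inhibition of at least 50% at 8 µM in the primary screen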
Target sequence (O15151 whole entry, looked up): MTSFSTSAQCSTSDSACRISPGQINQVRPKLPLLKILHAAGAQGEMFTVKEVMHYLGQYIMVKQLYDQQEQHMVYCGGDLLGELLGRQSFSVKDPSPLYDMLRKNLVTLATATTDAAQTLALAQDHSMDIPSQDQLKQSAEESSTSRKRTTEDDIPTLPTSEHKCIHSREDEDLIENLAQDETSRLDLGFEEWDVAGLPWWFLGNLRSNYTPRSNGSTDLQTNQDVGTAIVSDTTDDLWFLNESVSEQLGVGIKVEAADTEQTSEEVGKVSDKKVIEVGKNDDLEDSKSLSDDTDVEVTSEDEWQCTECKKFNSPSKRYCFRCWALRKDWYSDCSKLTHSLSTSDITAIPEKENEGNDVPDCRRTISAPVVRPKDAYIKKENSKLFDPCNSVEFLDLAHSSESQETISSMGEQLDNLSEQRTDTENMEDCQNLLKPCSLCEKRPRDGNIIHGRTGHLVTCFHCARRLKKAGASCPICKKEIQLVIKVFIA
Target sequence (Q00987 whole entry, looked up): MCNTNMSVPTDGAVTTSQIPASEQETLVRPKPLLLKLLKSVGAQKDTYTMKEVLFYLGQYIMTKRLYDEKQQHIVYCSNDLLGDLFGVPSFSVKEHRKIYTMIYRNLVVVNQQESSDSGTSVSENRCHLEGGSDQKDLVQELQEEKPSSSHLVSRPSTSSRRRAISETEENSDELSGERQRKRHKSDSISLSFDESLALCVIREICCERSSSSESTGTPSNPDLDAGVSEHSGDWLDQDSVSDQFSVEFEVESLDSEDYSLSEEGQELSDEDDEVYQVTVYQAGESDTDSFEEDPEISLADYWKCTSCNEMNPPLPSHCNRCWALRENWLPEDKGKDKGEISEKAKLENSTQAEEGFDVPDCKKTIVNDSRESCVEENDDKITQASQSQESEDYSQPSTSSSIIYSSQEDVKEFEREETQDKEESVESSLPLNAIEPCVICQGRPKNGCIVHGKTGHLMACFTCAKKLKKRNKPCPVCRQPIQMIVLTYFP
aSyn 5UTR inh = 5' untranslated region of α-synuclein, MLPCN primary screen. hit rate 0.82% among 300,000. inhibition, % (tested at 7.5 µM). alpha-synuclein 5'UTR reporter, inhibitor activity; in the data active = inhibition above about 60%;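 note: H4 neuroglioblastoma cells stably carrying SNCA 5'UTR luciferase fusion; 0% = DMSO wells and 100% = positive control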
Beta cell apopt = blocks beta cell apoptosis; INS-1E cytokine-induced death, ATP luminescence, 48 h; percent of positive-control rescue, neutral wells zero; protection from apoptosis, % (concentration not given with the values); hit rate 0.8% among 300,000; AID 435005;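 active = Every replicate reaches about 75%, or at least half do and their mean reaches it too, limit read from the data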;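 note: 0% = cytokine-treated negative control wells and 100% = positive control rescue; higher means more ATP so stronger rescue from cytokine killing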
Mdm2 MdmX conf = confirmation of human Mdm2/MdmX interaction inhibitors. Mdm2-MdmX binding, luminescent assay. shares compounds with Mdm2 MdmX PPI. inhibition, % at 8 µM. hit rate 55% among 10,000; in the data active = inhibition above about 40%
Full FLuc ctr = inhibits full-length luciferase, flagging false Mdm2/MdmX hits | hit rate 77% among 6,200 | SaOS-2 full-length luciferase counterscreen, luminescence | AID 504607 | inhibition, % at 8 µM | shares compounds with Mdm2 MdmX PPI;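 active = mean inhibition at 8 µM reaching about 37%, which flags the compound as non-specific, limit read from the data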;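 note: p53-null SaOS-2 cells with luciferase driven by a doxycycline-inducible promoter; compound on cells about two nights before reading with doxycycline added after day one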
Numbers without * were called inactive. Hits are enriched below; roughly 4.1% of the tested compounds scored in any of these assays.

How did CCN1CCN(c2ccc(NC(=O)c3ccc(Br)o3)cc2)CC1 do in these assays?
Mdm2 MdmX PPI: -33; aSyn 5UTR inh: -91

Results for COC(=O)c1[nH]c2c(c1C)C(=O)CC(c1ccccc1)C2 (centres undefined) ?
CSC inhib: 56; Bfl-1 A1 inh: 0; Mdm2 MdmX PPI: 70*; aSyn 5UTR inh: 28; Beta cell apopt: 39; Mdm2 MdmX conf: 55*; Full FLuc ctr: 89*

Results for O=C(/C(=C/c1ccc(Cl)cc1)c1nc2ccccc2[nH]1)c1ccccc1 ?
CSC inhib: 58; Bfl-1 A1 inh: 1; Mdm2 MdmX PPI: 100*; aSyn 5UTR inh: -217; Beta cell apopt: 104*; Mdm2 MdmX conf: 99*; Full FLuc ctr: 51*

What do the screens show for `O=C1N=C(N2CCCC2)S/C1=C\C=C\c1ccccc1`?
CSC inhib: 2; Bfl-1 A1 inh: -3; Mdm2 MdmX PPI: 59*; aSyn 5UTR inh: -24; Beta cell apopt: -6; Mdm2 MdmX conf: 64*; Full FLuc ctr: 152*

Results for Cc1ccc(OCCN(C)C(=O)C2CCC(=O)N(CCCN3CCOCC3)C2)cc1 (centres undefined) ?
CSC inhib: 6; Bfl-1 A1 inh: 0; Mdm2 MdmX PPI: -4; aSyn 5UTR inh: -5; Beta cell apopt: -5

Results for Cc1nn(-c2ccccc2)c(C)c1-c1nnc(-c2c(C)nn(-c3ccccc3)c2C)o1 ?
CSC inhib: 25; Bfl-1 A1 inh: 0; Mdm2 MdmX PPI: 56*; aSyn 5UTR inh: -47; Beta cell apopt: 4; Mdm2 MdmX conf: 5

Results for COc1ccc(Cc2[nH]n3c(=O)cc(C(C)C)nc3c2-c2ccccc2)cc1 ?
CSC inhib: -19; Bfl-1 A1 inh: 1; Mdm2 MdmX PPI: 62*; aSyn 5UTR inh: 72*; Beta cell apopt: 30; Mdm2 MdmX conf: 62*; Full FLuc ctr: 40*

Results for Cc1ccc2nc(NC(=O)c3ccccn3)sc2c1 ?
CSC inhib: 84*; Bfl-1 A1 inh: -9; Mdm2 MdmX PPI: 100*; aSyn 5UTR inh: 111*; Beta cell apopt: 79*; Mdm2 MdmX conf: 90*; Full FLuc ctr: 56*

How did CCN1CCN(c2cc(C)c3cc(NC(=O)c4cc(OC)cc(OC)c4)ccc3n2)CC1 do in these assays?
CSC inhib: 8; Bfl-1 A1 inh: -1; Mdm2 MdmX PPI: 36; aSyn 5UTR inh: -98; Beta cell apopt: 3

What do the screens show for `COc1cc(NC(=O)COC(=O)Cc2ccsc2)cc(OC)c1`?
CSC inhib: 3; Bfl-1 A1 inh: 1; Mdm2 MdmX PPI: -7; Beta cell apopt: 0

Results for COc1ccccc1CCNS(=O)(=O)CCNC(=O)c1ccc2c(c1)OCO2 ?
CSC inhib: 7; Bfl-1 A1 inh: -1; Mdm2 MdmX PPI: -25; aSyn 5UTR inh: -1

Results for Cc1cc(C)n(-c2nc(SCCN(C)C)c3c4c(sc3n2)CCCC4)n1 ?
CSC inhib: -6; Bfl-1 A1 inh: -1; Mdm2 MdmX PPI: 92*; aSyn 5UTR inh: -71; Beta cell apopt: 30; Mdm2 MdmX conf: 60*; Full FLuc ctr: 72*

Results for Cc1ccc(S(=O)(=O)c2ccc([N+](=O)[O-])cn2)cc1 ?
CSC inhib: 100*; Bfl-1 A1 inh: -2; Mdm2 MdmX PPI: 96*; aSyn 5UTR inh: -73; Beta cell apopt: 105*; Mdm2 MdmX conf: 88*; Full FLuc ctr: 52*

What do the screens show for `CCOc1cc(NC(=O)c2ccccn2)c(OCC)cc1NC(=O)c1ccc(Cl)cc1`?
CSC inhib: -5; Bfl-1 A1 inh: 0; Mdm2 MdmX PPI: 56*; aSyn 5UTR inh: -17; Beta cell apopt: 21; Mdm2 MdmX conf: 18

How did C=CCNC(=S)NNC(=O)CCC(O)CCCCC (centres undefined) do in these assays?
CSC inhib: -3; Bfl-1 A1 inh: 1; Mdm2 MdmX PPI: 54*; aSyn 5UTR inh: 4; Beta cell apopt: -5; Mdm2 MdmX conf: -8

What do the screens show for `Oc1ccc(N=Nc2ccc3c(c2)OCO3)c2ccccc12`?
CSC inhib: 140*; Bfl-1 A1 inh: -9; Mdm2 MdmX PPI: 94*; aSyn 5UTR inh: 8; Beta cell apopt: 99*; Mdm2 MdmX conf: 92*; Full FLuc ctr: 59*

How did CC(C)(C)c1nnc(NS(=O)(=O)c2cc(Cl)ccc2Cl)s1 do in these assays?
CSC inhib: 11; Bfl-1 A1 inh: 1; Mdm2 MdmX PPI: 6; aSyn 5UTR inh: -1
